DAX1 inh-1: DAX1 (NR0B1) inhibitors, primary screen, cell-based, HEK293, Gal4-DAX1, luciferase luminescence; Nuclear receptor subfamily 0 group B member 1 (Homo sapiens), P51843; inhibition, % at 6.75 µM; HEK293 Gal4-DAX1 luciferase reporter; AID 504766, 2011; 340,000 tested, 0.99% active;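 active means inhibition above the mean over all tested compounds plus 3 SD, cut at about 4.2% in these data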;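 further: inhibition shows as a rise in luminescence from relieved DAX1 repression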
Target sequence (P51843 207-470 limits assumed): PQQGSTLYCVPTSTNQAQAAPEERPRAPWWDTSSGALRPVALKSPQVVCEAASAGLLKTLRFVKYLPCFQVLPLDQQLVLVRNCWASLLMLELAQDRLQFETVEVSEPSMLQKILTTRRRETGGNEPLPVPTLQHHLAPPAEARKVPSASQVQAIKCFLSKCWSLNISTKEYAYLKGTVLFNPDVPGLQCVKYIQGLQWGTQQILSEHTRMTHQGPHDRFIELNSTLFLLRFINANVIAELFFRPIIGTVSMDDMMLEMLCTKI
DAX1 inh-2: DAX1 (NR0B1) inhibitors on StAR promoter, primary screen, cell-based, luminescence, SF-1 (NR5A1), full-length DAX-1. HEK293T StAR-luciferase reporter, SF-1/DAX-1 repression relief. inhibition, % at 6.8 µM. 370,000 tested, 1.1% active. AID 652010, 2013;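 active means inhibition above the mean over all tested compounds plus 3 SD, cut at about 3.6% in these data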;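 further: higher inhibition means more luminescence from relief of DAX-1 repression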
SMARCA2 act: SMARCA2 (BRM) function activators, primary screen, cell-based, luminescence, high throughput | MG213 cells, MMTV-luciferase reporter, dexamethasone, overnight | activation, % at 9.1 µM | 370,000 tested, 1% active; in the data active means activation above about 7.8%
hgDAF-12 ag: H. glycines DAF-12 receptor agonists, primary screen, cell-based, luminescence, HEK293, GAL4 fusion, UAS-luciferase. activation, % at 6.8 µM. AID 687014, 2013. Nuclear hormone receptor DAF-12 (Heterodera glycines), GAL4 fusion. 370,000 tested, 1.8% active. HEK293 GAL4-hgDAF12 UAS-luciferase reporter, agonist luminescence; normalized to butyrate control;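 active means activation above a cutoff set at the mean of all screened compounds plus 3 SD, cut at about 10% in these data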
hcDAF-12 act: H. contortus DAF-12 nuclear receptor activators, primary screen, cell-based, luminescence, HEK293, lit1-tk-luc reporter; HEK293 hcDAF-12 lit1-tk-luc reporter; 0% DMSO, 100% Δ7-dafachronic acid; activation, % at 6.8 µM; 370,000 tested, 1.4% active;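 active means activation above the mean of all tested compounds plus 3 SD, cut at about 5.5% in these data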
ssDAF-12 act: S. stercoralis DAF-12 nuclear receptor activators, primary screen, cell-based, luminescence, HEK293, GRIP1 co-expression, lit1-tk-luc. HEK293 ssDAF-12/GRIP1 lit1-tk-luc reporter; % of 3 µM dafachronic acid response. activation, % at 6.8 µM. 370,000 tested, 1% active;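 active means activation above the mean over all tested compounds plus 3 SD, cut at about 0.9% in these data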
SMARCA2 act conf: SMARCA2 (BRM) function activators, confirmation, cell-based, luminescence, triplicate; shares compounds with SMARCA2 act; MG213 cells, MMTV-luciferase with dexamethasone, overnight; MG213 cells expressing E1A, Rb sequestered; DMSO wells 0%, reference activator 100%; activation, % at 9.1 µM; 3,500 tested, 30% active; AID 652260, 2013;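 active means activation above its plate's cutoff, the mean activation of tested wells plus 3 SD, cut at about 7.9% in these data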
GAL4-VP16 Luc: GAL4-VP16 luciferase reporter activation, counter-screen for SMARCA2 (BRM) activator project, cell-based, pG5luc, luminescence, high throughput; shares compounds with SMARCA2 act; HEK293 GAL4-VP16 pG5luc reporter; scaled: DMSO wells 0%, SAHA wells 100%; activation, % at 9.1 µM; 3,500 tested, 41% active; AID 686939, 2013;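 active means activation above the solvent-only control well mean plus 3 SD, averaged across control plates, cut at about 5.2% in these data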
Numbers stand for hits. A selection: hits, their analogues and other compounds. The true share with any hit is near 4.8%.

CCOC(=O)Cn1cncc1-c1ccc([N+](=O)[O-])cc1 was read as DAX1 inh-1 inactive, DAX1 inh-2 inactive, SMARCA2 act 13, hgDAF-12 ag inactive, hcDAF-12 act inactive, ssDAF-12 act inactive, SMARCA2 act conf inactive and GAL4-VP16 Luc inactive.
For CC1Cc2cc(/C(O)=C3/C(=O)C(=O)N(Cc4ccncc4)C3c3ccc(N(C)C)cc3)ccc2O1 (stereo unspecified) the results were DAX1 inh-1 inactive, DAX1 inh-2 inactive, SMARCA2 act inactive, hgDAF-12 ag inactive, hcDAF-12 act inactive and ssDAF-12 act inactive.
`COc1ccc(C(=O)N/N=C/c2cccnc2)cc1` gave DAX1 inh-1 inactive, DAX1 inh-2 inactive, SMARCA2 act 11, hgDAF-12 ag inactive, hcDAF-12 act inactive, ssDAF-12 act inactive, SMARCA2 act conf inactive and GAL4-VP16 Luc inactive.
Screening CC1CCCC(C)N1CCCNC(=O)c1ccc2nc(N3CCCCC3)sc2c1 (stereo unspecified) returned DAX1 inh-1 inactive, DAX1 inh-2 3.8, SMARCA2 act 18, hgDAF-12 ag inactive, hcDAF-12 act inactive, ssDAF-12 act inactive, SMARCA2 act conf 9.8 and GAL4-VP16 Luc 17.
Screening CN(C)c1ccc(-c2noc(C3CCN(S(=O)(=O)c4cccc(C(=O)O)c4)CC3)n2)cc1 returned DAX1 inh-1 inactive, DAX1 inh-2 inactive, SMARCA2 act 9.7, hgDAF-12 ag inactive, hcDAF-12 act inactive, ssDAF-12 act inactive, SMARCA2 act conf inactive and GAL4-VP16 Luc inactive.
`COc1cccc(-c2cc(NC=O)c3ncc(-c4ccc(OC)c(OC)c4)n3c2)c1` gave DAX1 inh-2 inactive, SMARCA2 act 12, hgDAF-12 ag inactive, hcDAF-12 act inactive, ssDAF-12 act inactive, SMARCA2 act conf 11 and GAL4-VP16 Luc inactive.
`COc1ccc(NC(=O)c2cnc3sccn3c2=O)cc1` gave DAX1 inh-1 inactive, DAX1 inh-2 inactive, SMARCA2 act 8.3, hgDAF-12 ag inactive, hcDAF-12 act inactive, ssDAF-12 act 0.9, SMARCA2 act conf inactive and GAL4-VP16 Luc 5.2.
O=C(N/N=C/c1cccc2ccccc12)c1n[nH]c2c1CCCC2 was read as DAX1 inh-1 inactive, DAX1 inh-2 inactive, SMARCA2 act inactive, hgDAF-12 ag inactive, hcDAF-12 act inactive and ssDAF-12 act inactive.
For O=C(Cc1csc2ccccc12)NCC1CC1 the results were DAX1 inh-2 inactive, SMARCA2 act inactive, hgDAF-12 ag inactive, hcDAF-12 act inactive and ssDAF-12 act inactive.
Screening COc1ccc(NC(=O)CSc2ccccc2)c([N+](=O)[O-])c1 returned DAX1 inh-1 inactive, DAX1 inh-2 inactive, SMARCA2 act 8.4, hgDAF-12 ag inactive, hcDAF-12 act inactive, ssDAF-12 act inactive, SMARCA2 act conf inactive and GAL4-VP16 Luc inactive.
For COc1ccc(-c2noc(C3CCCN(C(=O)Nc4cc(C)cc(C)c4)C3)n2)cc1 (stereo unspecified) the results were DAX1 inh-2 inactive, SMARCA2 act 10, hgDAF-12 ag inactive, hcDAF-12 act inactive, ssDAF-12 act inactive, SMARCA2 act conf inactive and GAL4-VP16 Luc 9.7.
Screening CCOc1ccc(N=C(/C(C(=O)C(=O)N2CCOCC2)=C(\O)c2ccccc2)c2ccccc2)cc1 returned DAX1 inh-1 inactive, DAX1 inh-2 inactive, SMARCA2 act 9.2, hgDAF-12 ag 12, hcDAF-12 act inactive, ssDAF-12 act inactive, SMARCA2 act conf inactive and GAL4-VP16 Luc 6.1.
C[C@@H]1CCCCO[C@H](CN(C)C(=O)c2ccncc2)[C@H](C)CN([C@@H](C)CO)C(=O)c2cc(NC(=O)c3ccccc3)ccc2O1 was read as DAX1 inh-1 inactive, DAX1 inh-2 inactive, SMARCA2 act inactive, hgDAF-12 ag inactive, hcDAF-12 act inactive and ssDAF-12 act inactive.
`COc1ccccc1C1CC(=O)Oc2cc(C)c(Br)c(C)c21` (stereo unspecified) gave DAX1 inh-1 inactive, DAX1 inh-2 inactive, SMARCA2 act inactive, hgDAF-12 ag inactive, hcDAF-12 act inactive and ssDAF-12 act inactive.
Screening COc1ccc(CC(=O)N/N=C/c2cccs2)cc1OC returned DAX1 inh-1 inactive, DAX1 inh-2 inactive, SMARCA2 act inactive, hgDAF-12 ag inactive, hcDAF-12 act inactive and ssDAF-12 act inactive.
For CNc1nnc(-c2cc3ccccc3oc2=O)s1 the results were DAX1 inh-1 inactive, DAX1 inh-2 inactive, SMARCA2 act 8.3, hgDAF-12 ag inactive, hcDAF-12 act inactive, ssDAF-12 act inactive, SMARCA2 act conf 12.6 and GAL4-VP16 Luc 14.3.
CCCCCCCCCn1cc(C(C)=O)c(=O)[nH]c1=O was read as DAX1 inh-1 inactive, DAX1 inh-2 inactive, SMARCA2 act inactive, hgDAF-12 ag inactive, hcDAF-12 act inactive and ssDAF-12 act inactive.
O=c1c2cc3cc(Cl)ccc3nc2ncn1CCc1ccc(O)cc1 was read as DAX1 inh-2 inactive, SMARCA2 act inactive, hgDAF-12 ag inactive, hcDAF-12 act inactive and ssDAF-12 act inactive.
For CC1=C(C(=O)N2CCOCC2)CC(CC(=O)NCc2cccs2)C(=O)N1Cc1ccccc1 (stereo unspecified) the results were DAX1 inh-2 inactive, SMARCA2 act inactive, hgDAF-12 ag inactive, hcDAF-12 act inactive and ssDAF-12 act inactive.
CN(CC(=O)Nc1ccccc1Br)C(=O)c1ccc(-c2ccc(Cl)cc2)o1 was read as DAX1 inh-1 inactive, DAX1 inh-2 inactive, SMARCA2 act 8.9, hgDAF-12 ag inactive, hcDAF-12 act inactive, ssDAF-12 act inactive, SMARCA2 act conf inactive and GAL4-VP16 Luc inactive.
CCCNC(=O)c1ccccc1NC(=O)Nc1ccccc1C was read as DAX1 inh-1 inactive, DAX1 inh-2 inactive, SMARCA2 act inactive, hgDAF-12 ag inactive, hcDAF-12 act inactive and ssDAF-12 act inactive.
C/C(=C\C(=O)c1cccnc1)Nc1ccc(O)cc1 was read as DAX1 inh-1 inactive, DAX1 inh-2 inactive, SMARCA2 act inactive, hgDAF-12 ag inactive, hcDAF-12 act inactive and ssDAF-12 act inactive.

Assay outcomes deposited in PubChem BioAssay by The Scripps Research Institute Molecular Screening Center.
